The sample as a whole holds a higher share of hits than the screen did.
KDM5B inhibitor = KDM5B demethylase inhibition; Q9UGL1; KDM5B demethylase, FDH-coupled NADH fluorescence (FDH is formaldehyde dehydrogenase); Potency, µM (doses to about 57.7 µM), usual class: inhibitors; 220,000 compounds, 2.6% hits; active = well fitted inhibition curve with a large enough effect; note: 0% is about no effect; nearly all actives have a fitted effect of over 70% in size
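Here, H3K4me3 peptide (12.5 µM in substrate mix) is demethylated by KDM5BΔAP, 200 nM final, after 10 min compound exposure. Formaldehyde product is coupled through FDH (0.25 U/mL in mix) to NADH fluorescence; 30-min ΔRFU feeds dose-response curves.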
* = called active by the depositor. Potency is the fitted concentration of half-maximal effect.

COc1ccc(CC(=O)N2Cc3ccccc3CC3(CCCCN3C)C2)cc1 (configuration not stated) was read as KDM5B inhibitor inactive.
`O=C(c1ccc(F)cc1)N1C[C@@H]2C[C@H](C1)c1ccc(C3CCCCC3)c(=O)n1C2` gave KDM5B inhibitor 32µM*.
`COc1ccc(C(=O)NC[C@H]2C[C@@H]3CCN2C[C@@H]3c2cc(-c3ccccc3Br)nc(C)n2)cc1` gave KDM5B inhibitor inactive.
`N#Cc1ccccc1CN1CCN(c2ccccc2)CC1` gave KDM5B inhibitor inactive.
COCC1CN(C)CC12CCN(Cc1cccc(OC)n1)CC2 (configuration not stated) was read as KDM5B inhibitor inactive.
Cc1ccccc1-c1ccc2n(c1=O)C[C@H]1C[C@@H]2CN(C(=O)c2cncnc2)C1 was read as KDM5B inhibitor inactive.
`Cc1nc(-c2cccs2)cc([C@H]2CN3CC[C@H]2C[C@@H]3CNC(=O)c2ccc(N(C)C)cc2)n1` gave KDM5B inhibitor inactive.
`O=C(Nc1ccc2n(c1=O)C[C@H]1C[C@@H]2CN(C(=O)c2ccccc2)C1)NC1CCCCC1` gave KDM5B inhibitor 35µM*.
Cc1nc(-c2ccccc2Br)cc([C@H]2CN3CC[C@H]2C[C@@H]3CNC(=O)C2CC2)n1 was read as KDM5B inhibitor inactive.
CC(=O)N1CCC(NC[C@H]2C[C@@H]3CCN2C[C@@H]3c2cc(C3CCCC3)nc(C)n2)CC1 was read as KDM5B inhibitor inactive.
Cc1nc(-c2ccc(C(F)(F)F)cc2)cc([C@H]2CN3CC[C@H]2C[C@@H]3CNC(=O)C2CC2)n1 was read as KDM5B inhibitor inactive.
Screening CCCS(=O)(=O)Nc1ccc2n(c1=O)C[C@H]1C[C@@H]2CN(C(=O)Nc2ccc(OC)cc2)C1 returned KDM5B inhibitor inactive.
For O=C1CO[C@H]2CN(Cc3ccco3)C[C@H]2N1Cc1ccccn1 the results were KDM5B inhibitor inactive.
`CN1Cc2ccccc2-n2ccnc2C12CCN(C(=O)Cc1ccc(Cl)cc1)CC2` gave KDM5B inhibitor inactive.
For COCCN1CCC(N2CCN(C(=O)Cc3cccc(F)c3)CC2)C1=O (configuration not stated) the results were KDM5B inhibitor inactive.
Screening O=C(c1ccc(F)cc1)N1C[C@@H]2C[C@H](C1)c1c(-c3cncnc3)ccc(=O)n1C2 returned KDM5B inhibitor inactive.
Screening C#C[C@H]1CN2CC[C@H]1C[C@@H]2CNS(=O)(=O)CCC returned KDM5B inhibitor inactive.
For Cc1nc(-c2ccco2)cc([C@H]2CN3CC[C@H]2C[C@@H]3CNC(=O)C2CC2)n1 the results were KDM5B inhibitor 35µM*.
Screening COCC1CN(C)CC12CCN(Cc1ccncc1F)CC2 (configuration not stated) returned KDM5B inhibitor inactive.
Cc1ccc2c(n1)N(C)[C@H](CO)CCN(CCC(C)C)C2 was read as KDM5B inhibitor 32µM*.
COc1ccc(NC(=O)NC[C@H]2C[C@@H]3CCN2C[C@@H]3CN2CCN(c3ccccc3OC)CC2)cc1 was read as KDM5B inhibitor inactive.
`CCC(=NCc1cccnc1)c1c(O)n(-c2ccc(C)cc2)c(=O)[nH]c1=O` gave KDM5B inhibitor inactive.
For NC(=O)CN1C(=O)CO[C@H]2CN(Cc3ccccn3)C[C@H]21 the results were KDM5B inhibitor inactive.
Screening O=C(c1cn(CCCCn2cc(C(=O)C(F)(F)F)c3ccccc32)c2ccccc12)C(F)(F)F returned KDM5B inhibitor inactive.
For Cc1noc(-c2ccc(N3CC4CC(C3)c3cccc(=O)n3C4)nc2)n1 (configuration not stated) the results were KDM5B inhibitor 22µM*.
`C=C[C@H]1CN2CC[C@H]1C[C@@H]2CNC(=O)C(CC)CC` gave KDM5B inhibitor inactive.
O=C(C1CCCCC1)N1C[C@@H]2C[C@H](C1)c1c(-c3cccs3)ccc(=O)n1C2 was read as KDM5B inhibitor inactive.
FC(F)(F)CN1C2CCC1CN(c1nccc(Cl)n1)C2 was read as KDM5B inhibitor inactive.
O=C1CO[C@H]2CN(Cc3ccccc3)C[C@H]2N1Cc1ccccn1 was read as KDM5B inhibitor inactive.
For CC(C)NC(=O)NC[C@H]1C[C@@H]2CCN1C[C@@H]2c1cc(C2CCCCC2)nn1C the results were KDM5B inhibitor inactive.
O=c1c2ccccc2nc(/C=C/c2ccco2)n1-c1ccccc1 was read as KDM5B inhibitor inactive.
CCn1cc(C(=O)N2C[C@H](c3cccc(OC)c3)[C@@H]3[C@H]2C2CCN3CC2)cn1 was read as KDM5B inhibitor inactive.
For CC1=NOC2(CCN(Cc3ccc(F)cc3)C2)C1 (configuration not stated) the results were KDM5B inhibitor inactive.
Cc1ncc2c(n1)C[C@@H]1CC[C@H]2N1C(=O)NC(C)C was read as KDM5B inhibitor inactive.
Screening Cn1nc(-c2ccc(F)cc2)cc1[C@H]1CN2CC[C@H]1C[C@@H]2CNS(=O)(=O)c1cccs1 returned KDM5B inhibitor inactive.
CC(=O)c1ccc(NC(=O)NC[C@H]2C[C@@H]3CCN2C[C@@H]3c2cc(-c3ccco3)nc(C)n2)cc1 was read as KDM5B inhibitor inactive.
For Cc1ccc(-n2c(/C=C/c3cccc4ccccc34)nc3ccccc3c2=O)cc1 the results were KDM5B inhibitor inactive.
For CCCS(=O)(=O)Nc1ccc(=O)n2c1[C@@H]1C[C@@H](CN(C(=O)c3ccc(OC)cc3)C1)C2 the results were KDM5B inhibitor inactive.
Screening Cc1ccc(C(C)(C)C)c(OCC(=O)Nc2ccc(Cl)cc2C(=O)c2ccccc2)c1 returned KDM5B inhibitor inactive.
`O=C(c1ccc(F)cc1)N1C[C@@H]2C[C@H](C1)c1c(/C=C/c3ccc(Cl)cc3)ccc(=O)n1C2` gave KDM5B inhibitor 32µM*.
For COc1ccc([C@@H]2CN(S(=O)(=O)N3CCCC3)[C@@H]3C4CCN(CC4)[C@@H]32)cc1 the results were KDM5B inhibitor inactive.
COc1ccc2c(c1)c(C(=O)NC(C)CCC(C)C)c(C)n2C1CC1 (configuration not stated) was read as KDM5B inhibitor inactive.
`CC(=O)N1C[C@@H]2C[C@H](C1)c1ccc(NC(=O)Nc3ccccc3)c(=O)n1C2` gave KDM5B inhibitor 28µM*.
O=C(c1ccccc1)N1C[C@@H]2C[C@H](C1)c1ccc(-c3ccc(Cl)cc3)c(=O)n1C2 was read as KDM5B inhibitor inactive.
`COc1cc2c(cc1OCc1ccncc1)NC(=O)C21CCN(c2ccccn2)CC1` gave KDM5B inhibitor 28µM*.
O=C(c1ccc(F)cc1)N1C[C@@H]2C[C@H](C1)c1c(C3CCCCC3)ccc(=O)n1C2 was read as KDM5B inhibitor inactive.
For CN1CCN(C(=O)Cc2c[nH]c3ncc(-c4ccccc4Oc4ccccc4)cc23)CC1 the results were KDM5B inhibitor 40µM*.
`CCCOC(=O)c1ccc(Oc2coc3cc(OC(=O)N(C)C)ccc3c2=O)cc1` gave KDM5B inhibitor inactive.
CSCC(=O)N1C[C@@H]2C[C@H](C1)c1c(-c3ccc(NC(C)=O)cc3)ccc(=O)n1C2 was read as KDM5B inhibitor 28µM*.
Screening O=C1CO[C@H]2CN(Cc3ncc[nH]3)C[C@H]2N1Cc1ccccn1 returned KDM5B inhibitor 35µM*.
Screening C#CCCN1CCN(C(=O)Cc2nn(C)c(=O)c3ccccc23)CC1 returned KDM5B inhibitor inactive.
Screening COc1ccccc1N1CCN(C[C@H]2CN3CC[C@H]2C[C@@H]3CNC(=O)c2ccc3c(c2)OCO3)CC1 returned KDM5B inhibitor inactive.
O=C(c1ccncc1)N1CC2CCC(C1)N2CC1CCCC1 was read as KDM5B inhibitor inactive.
O=C1NCCCCCN[C@H]2CCCC[C@@H]12 was read as KDM5B inhibitor inactive.
Cc1noc(C)c1S(=O)(=O)N1[C@H]2CC[C@@H]1c1cnc(-c3ccc(F)cc3)nc1C2 was read as KDM5B inhibitor inactive.
CC(C)CNC(=O)CN1CCN(C(=O)Cc2c[nH]c3ccccc23)CC1 was read as KDM5B inhibitor inactive.

Screening data as filed in PubChem BioAssay.
